Assay outcomes (PubChem BioAssay)
The list is not random: actives were taken first. Their share in the collection is about 8%.
HT1080 IDH1KD tx: toxicity to HT-1080 IDH1 knockdown cells (counter line); HT-1080 IDH1 knockdown viability, ATP luminescence, 48 h; Potency, µM (top dose mostly 46.1 µM), inactives show at the top dose activity, negative = toxicity, most hits filed as cytotoxic; 360,000 tested, 2% active;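 further: 0% = DMSO wells and -100% = cell-free medium wells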
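Viability of IDH1-knockdown HT-1080 fibrosarcoma cells was assessed by CellTiter-Glo after 48 h at 37 °C with titrated compound; concentration-effect curves were classified by fit quality and response size.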
HT1080NT lethal: kills 2HG-producing HT-1080-NT fibrosarcoma cells. AID 686970. 360,000 tested, 1.6% active. HT-1080-NT fibrosarcoma viability, CellTiter-Glo ATP luminescence, 48 h. Potency, µM (highest dose often 46.1 µM), for the others: at the top dose activity, negative = less viability, usual class: cytotoxic;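 further: NT is the 2HG producing partner of a matched IDH1 knockdown line; 0% = DMSO-treated cells and -100% = media-only wells without cells; nearly all actives have a fitted effect of over 55% in size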
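Viability by CellTiter-Glo luminescence after 48 h compound exposure at 37C of HT-1080-NT cells (750/well, RPMI, 5% FBS). % activity scaled between DMSO wells and medium-only wells, then curve-fitted and categorized by curve class.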
KB-V1 cytotox: KB-V1 MDR subline cytotoxicity; KB-V1 MDR cells viability, CellTiter-Glo, 72 h; 400,000 tested, 3.4% active; Potency, µM (highest dose often 46.1 µM), most hits filed as cytotoxic; AID 1347076; further: on the % scale 0 is the no-effect control and ±100 the full control effect; nearly all actives have a fitted effect of over 60% in size
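In this primary screen, KB-V1 cells overexpressing P-gp are incubated with library compounds (lowest to highest concentration) for 72 h at 37 degrees C before a luminescent ATP viability read.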
KB-3-1 cytotox: kills parental KB-3-1 adenocarcinoma cells | KB-3-1 viability, CellTiter-Glo ATP luminescence, 72 h | Potency, µM (titrated, usually from 46.1 µM), most hits filed as cytotoxic | 400,000 tested, 1.4% active | AID 1347075; further: on the % scale 0 is the no-effect control and ±100 the full control effect; nearly all actives have a fitted effect of over 60% in size
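Cytotoxicity measured as CellTiter-Glo luminescence after 72 h at 37 C. Compound titrations were pinned onto drug-naive KB-3-1 parental adenocarcinoma cells grown in DMEM with 10% FBS, and normalized data fitted to concentration-response curves.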
MCF10A rereplic: inducers of DNA re-replication in MCF 10A breast cells. MCF 10A DNA re-replication, Hoechst nuclear intensity, 48 h. Potency, µM (highest dose often 46.1 µM), inactives show at the top dose activity, positive = re-replication, hits mostly activators. 350,000 tested, 2.9% active; further: % of control where 0% means no effect; nearly all actives have a fitted effect of over 50% in size
SW480 rerep: induces DNA re-replication in SW480 colon adenocarcinoma cells | SW480 DNA re-replication, Hoechst DNA content imaging, 48 h | Potency, µM (highest dose often 46.1 µM), for inactives: top-dose re-replication activation, actives largely listed as activators | 340,000 tested, 1.8% active; further: % of control where 0% means no effect; nearly all actives have a fitted effect of over 55% in size
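SW480 cells exposed to compounds for 48 hr at 37 C, 5% CO2, then Hoechst-stained 40 min. Nuclear DNA content imaged by fluorescence scanning (405 nm excitation, 500-530 nm emission); re-replication scored as increased high-intensity nuclei.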
An asterisk follows results filed as active; i = inactive; ? = inconclusive; nt = not tested or not shown; [ ] = remark or other dose. The call rests on the fitted dose curve; in most records, active means well fitted curve in the direction sought with a large enough effect; inconclusive means small, poorly fitted or top-dose-only effect, or another doubt; inactive means no such curve, though single readings can be large; an effect the other way counts as inactive or inconclusive. Potency means the concentration at half of the fitted maximal effect.

SMILES	HT1080 IDH1KD tx	HT1080NT lethal	KB-V1 cytotox	KB-3-1 cytotox	MCF10A rereplic	SW480 rerep
CN(C(=O)c1cc([N+](=O)[O-])ccc1N1CCCC1)C1CCCCC1	-3.9%	0.5%	i	i	-1.4%	-2.3%
CC1CN(C(=O)c2cccc(S(=O)(=O)N3CCN(c4ccc(F)cc4)CC3)c2)CC(C)O1 (stereo unspecified)	1.2%	8.0%	?	i	0.2%	-3.9%
CC(C)c1ccc(CC(=O)N2CCC2(C)C(=O)Nc2cnc3ccccc3c2)cc1 (stereo unspecified)	?	?	i	i	nt	nt
CCOC(=O)Cc1csc(NC(=O)c2csc3c2CCCC3)n1	-8.6%	1.8%	?	i	26.8%	?
Oc1ccc(CN2CCCc3ccccc32)c2cccnc12	?	-28.3%	?	23.1µM*	19.5%	11.4%
O=C(Nc1ccc(OCC(F)(F)C(F)F)c(C(F)(F)F)c1)c1ccc(Cl)cc1	14.6µM*	25.9µM*	?	?	23.1µM*	?
Cc1ccc(NC(=O)c2cc(-c3cc(Cl)ccc3O)n[nH]2)cc1C	0.0%	19.5%	?	i	-1.1%	-9.6%
C[C@H]1CN([C@@H](C)CO)C(=O)c2cc(NC(=O)Cc3ccccc3)ccc2O[C@H]1CN(C)Cc1ccccc1	4.4%	-1.9%	i	i	8.6%	-3.0%
COc1ccc(C=O)cc1CSc1ccccn1	0.5%	-29.3%	i	i	11.6%	-4.6%[9.22 µM]
N/C(=N\OC(=O)c1cccc(C(F)(F)F)c1)c1cnccn1	-3.9%	-2.1%	i	i	-9.0%	-33.2%
Cc1ccc(-c2csc3ncnc(-n4cnc5ccccc54)c23)cc1	20.6µM*	16.4µM*	?	?	9.2µM*	?
COc1ccc(C(=O)ON=C2C=C(C)C(=O)C(C)=C2)cc1	10.2%	7.8%	i	i	5.5%	?
CCCCN(CC)CCNC(=O)c1ccc2c(Cl)c3c(nc2c1)CCC3	23.1µM*	20.6µM*	i	i	0.3%	0.9%
Cc1ccc(C(=O)NC(=S)N2CCN(c3ccc([N+](=O)[O-])cc3)CC2)cc1	-11.8%	-5.8%	23.1µM*	i	1.9%	-38.9%
CCCCN(CCCC)CC(O)CN(c1cc([N+](=O)[O-])ccc1OC)S(=O)(=O)c1ccccc1 (stereo unspecified)	?	?	2.59µM*	?	12.8%	?
COc1ccnc2c1c(=O)n(Cc1c(F)cccc1Cl)c(=O)n2C	0.0%	9.4%	?	i	-0.6%	-3.5%
N#C/C(=C/c1cccs1)c1ccccn1	14.8%	11.2%	i	i	1.6%	-13.5%
Cc1c(C(=O)N2CCOCC2)sc2nc(-c3ccccc3)cn12	5.2%	8.5%	23.1µM*	i	-12.0%	-8.6%
C/C=C(\C)CN1CCC(n2nccc2NC(=O)CCc2ccccc2)CC1	-1.0%	-0.2%	i	i	7.5%	-2.6%
COc1ccc(S(=O)(=O)c2cc3cc(C(C)(C)C)cc(O)c3oc2=O)cc1	nt	nt	i	i	nt	nt
Cc1nc2scc(C)n2c(=O)c1S(=O)(=O)Nc1cccc(O)c1	nt	nt	i	i	nt	nt
CCC(C)c1ccc(S(=O)(=O)N2CCN(C(C)C(=O)NC3CCCC3)CC2)cc1 (stereo unspecified)	-6.1%	-1.1%	5.8µM*	i	16.8%	-0.8%
N#CCCn1cc(/C=C2\NC(=S)N(c3ccccc3)C2=O)c(-c2ccc(-c3ccccc3)cc2)n1	-19.0%	-12.9%	i	?	5.8µM*	?
